These compounds were tested on Vero E6 infected with SARS-CoV-2 (assay: inhibition of SARS-CoV-2 cytopathic effect; higher = more antiviral protection, active = above 15). Conditions: 833.33 nM; 48 h.
`CC(C)=CCC[C@](C)(O[C@@H]1O[C@H](CO)[C@@H](O)[C@H](O)[C@H]1O)[C@H]1CC[C@]2(C)[C@@H]1[C@H](O)C[C@@H]1[C@@]3(C)CC[C@H](O)C(C)(C)[C@@H]3CC[C@]12C` [ginsenoside-C-K] was tested, and the “inhibition of SARS-CoV-2 cytopathic effect” value (shortened to “inhibition”) was -0.21% (inactive).
For `C=C(C)CN1CC[C@]23c4c5ccc(O)c4O[C@H]2c2[nH]c4ccccc4c2C[C@@]3(O)C1C5`, the “inhibition” value was 0.21% (inactive).
`C[C@]1(COc2ccc(N3CCC(Oc4ccc(OC(F)(F)F)cc4)CC3)cc2)Cn2cc([N+](=O)[O-])nc2O1` [delamanid] was tested, and the “inhibition” value was 2.83% (inactive).
In the case of `Nc1ncnc2c1c(-c1ccc(Oc3ccccc3)cc1)nn2C1CCCC1`, the “inhibition” value is reported as -0.21% (inactive).
`C1=C2CCCN[C@H]2[C@@H]2C[C@H]1[C@H]1CCCCN1C2` [aloperine] was tested, and the “inhibition” value was 0.5% (inactive).
With `COc1cc(NC(=O)c2ccc(-c3ccc(Cl)cc3)o2)cc(OC)c1` the “inhibition” value was 0.19% (inactive).
In the case of `C=C[C@H]1CN2CC[C@H]1C[C@@H]2[C@@H](O)c1ccnc2ccc(OC)cc12` [quinidine], the “inhibition” value is reported as -4.54% (inactive).
In the case of `CC(=O)N[C@H](Cc1ccc2ccccc2c1)C(=O)N[C@H](Cc1ccc(Cl)cc1)C(=O)N[C@H](Cc1cccnc1)C(=O)N[C@@H](CO)C(=O)N[C@@H](Cc1ccc(O)cc1)C(=O)N[C@H](CCCNC(N)=O)C(=O)N[C@@H](CC(C)C)C(=O)N[C@@H](CCCNC(=N)N)C(=O)N1CCC[C@H]1C(=O)N[C@H](C)C(N)=O` [cetrorelix], the “inhibition” value is reported as 5.13% (inactive).
In the case of `CC(=O)Nc1cccc(-n2c(=O)n(C3CC3)c(=O)c3c(Nc4ccc(I)cc4F)n(C)c(=O)c(C)c32)c1` [trametinib], the “inhibition” value is reported as -16.9% (inactive).
In the case of `Clc1ccc(-c2nc3sccn3c2/C=N/OCc2ccc(Cl)c(Cl)c2)cc1`, the “inhibition” value is reported as -0.11% (inactive).
In the case of `C[C@H]1CNCCCN1S(=O)(=O)c1cccc2cncc(F)c12` [ripasudil], the “inhibition” value is reported as -1.5% (inactive).
For `COc1ccc(-n2[nH]c3c4c(ncc3c2=O)CCCCC4)cc1`, the “inhibition” value was 1.15% (inactive).
In the case of `N[C@@H]1CONC1=O` [cycloserine-(D)], the “inhibition” value is reported as -4.11% (inactive).
For `C[C@@H](N)c1ccc(C(=O)Nc2ccnc3[nH]ccc23)cc1`, the “inhibition” value was -5.51% (inactive).
`CCn1cc(C(=O)O)c(=O)c2cc(F)c(N3CCNC(C)C3)c(F)c21` (stereo not given) [lomefloxacin] was tested, and the “inhibition” value was 0.73% (inactive).
In the case of `CC(C)CCC[C@@H](C)[C@H]1CC[C@H]2[C@@H]3CC=C4C[C@@H](O)CC[C@]4(C)[C@H]3CC[C@]12C` [cholesterol], the “inhibition” value is reported as -1.83% (inactive).
In the case of `O=C1c2ccccc2C(Cc2ccnc(F)c2)(Cc2ccnc(F)c2)c2ccccc21`, the “inhibition” value is reported as 2.26% (inactive).
In the case of `Nc1ccn([C@H]2CC[C@@H](CO)O2)c(=O)n1` [zalcitabine], the “inhibition” value is reported as -2.84% (inactive).
In the case of `CCCn1c(=O)c2[nH]c(C3CCCC3)nc2n(CCC)c1=O`, the “inhibition” value is reported as -1.44% (inactive).
`C[C@]12CC[C@H](O)C[C@H]1CC[C@@H]1[C@@H]2CC[C@]2(C)[C@@H](c3ccc(=O)oc3)C[C@H]3O[C@]132` [resibufogenin] was tested, and the “inhibition” value was -20.4% (inactive).
`c1ccc(Cn2c(N3CCNCC3)nc3ccccc32)cc1` [lerisetron] was tested, and the “inhibition” value was -3.79% (inactive).
For `O=C(O)CC/C=C\C[C@@H]1CO[C@H](c2ccccc2Cl)O[C@@H]1c1ccccc1O` (racemic), the “inhibition” value was 0.59% (inactive).
With `CCCC(=O)OCOC(=O)C1=C(C)NC(C)=C(C(=O)OC)C1c1cccc(Cl)c1Cl` (stereo not given) [cleviprex] the “inhibition” value was 0.61% (inactive).
In the case of `Cc1cc(C)nc(NS(=O)(=O)c2ccc(N)cc2)n1` [sulfamethazine], the “inhibition” value is reported as 0.92% (inactive).
For `CCC(=O)O[C@@H](O[P@@](=O)(CCCCc1ccccc1)CC(=O)N1C[C@H](C2CCCCC2)C[C@H]1C(=O)O)C(C)C` [fosinopril], the “inhibition” value was 1.19% (inactive).
For `Oc1ccc(CC2NCCc3cc(O)c(O)cc32)cc1` (stereo not given) [higenamine], the “inhibition” value was -0.52% (inactive).
With `O=C(O)Cn1nnc(-c2cc(N3CCC(Oc4cc(F)ccc4Br)CC3)no2)n1` the “inhibition” value was -0.54% (inactive).
For `CC(C)C(=O)c1c(C(C)C)nn2ccccc12` [ibudilast], the “inhibition” value was 7.59% (inactive).
In the case of `N[C@H](C(=O)O)[C@H](O)c1ccc(O)c(O)c1` [droxidopa], the “inhibition” value is reported as 1.07% (inactive).
`Cc1cc(=O)[nH]c(=S)[nH]1` [methylthiouracil] was tested, and the “inhibition” value was 1.73% (inactive).
With `CCCCN(CCCC)C(=O)CN1C[C@H](c2ccc3c(c2)OCO3)[C@@H](C(=O)O)[C@@H]1c1ccc(OC)cc1` [atrasentan] the “inhibition” value was 2.37% (inactive).
With `Cc1csc(S(=O)(=O)N(CC(C)C)c2cc3c(cc2OCc2ccc(C(=O)O)cc2)CCC3)n1` the “inhibition” value was 2.51% (inactive).
For `N=C(N)Nc1ccc(C(=O)Oc2ccc3cc(C(=N)N)ccc3c2)cc1` [nafamostat], the “inhibition” value was 3.65% (inactive).
`CC(C)SC(=N)N` [S-isopropylisothiourea] was tested, and the “inhibition” value was 0.88% (inactive).
`O=C(NCC(=O)N1CCCC1)Nc1ccc2cnccc2c1` was tested, and the “inhibition” value was 1% (inactive).
With `CCC(CC)O[C@@H]1C=C(C(=O)O)C[C@H](N)[C@H]1NC(C)=O` [oseltamivir-carboxylate] the “inhibition” value was 1.32% (inactive).
In the case of `O=C(c1ccc(CN2CCOCC2)cc1)N1CCN(C2CC2)CC1` [bavisant], the “inhibition” value is reported as -0.97% (inactive).
`Cc1ccc(NC(=O)c2cccc(N(C)C)c2)cc1NC(=O)c1ccc(O)cc1` was tested, and the “inhibition” value was 1.14% (inactive).
For `CC(=O)[C@H]1CC[C@H]2[C@@H]3CCC4=CC(=O)CC[C@]4(C)[C@H]3CC[C@]12C` [progesterone], the “inhibition” value was 2.43% (inactive).
For `N[C@@H](C(=O)O)c1ccc(C(=O)O)c(O)c1` (racemic) [4-carboxy-3-hydroxyphenylglycine-(RS)], the “inhibition” value was -0.355% (inactive).

From the supplement of paper PMC13380429
